Here are results for 29 compounds from PubChem BioAssay AID1851 (National Center for Advancing Translational Sciences (NCATS), 2009).

Molecules are shown by their SMILES. The campaign covered roughly 16,000 compounds. About 5,700 (36%) were called active. Not shown: some 24% with an inconclusive outcome. This is one part of the list. Unmarked numbers belong to inactive results. Calls follow the shape of the dose curve; as a rule, active = well fitted curve in the direction sought with a large enough effect; inconclusive = small, poorly fitted or top-dose-only effect, or effect the other way; inactive = no such curve, though single readings can be large or run the other way.
% is scaled to controls: 0 for no effect and ±100 for the full control effect.

Cytochrome P450 1A2 (Homo sapiens), sequence (P05177 whole entry, looked up): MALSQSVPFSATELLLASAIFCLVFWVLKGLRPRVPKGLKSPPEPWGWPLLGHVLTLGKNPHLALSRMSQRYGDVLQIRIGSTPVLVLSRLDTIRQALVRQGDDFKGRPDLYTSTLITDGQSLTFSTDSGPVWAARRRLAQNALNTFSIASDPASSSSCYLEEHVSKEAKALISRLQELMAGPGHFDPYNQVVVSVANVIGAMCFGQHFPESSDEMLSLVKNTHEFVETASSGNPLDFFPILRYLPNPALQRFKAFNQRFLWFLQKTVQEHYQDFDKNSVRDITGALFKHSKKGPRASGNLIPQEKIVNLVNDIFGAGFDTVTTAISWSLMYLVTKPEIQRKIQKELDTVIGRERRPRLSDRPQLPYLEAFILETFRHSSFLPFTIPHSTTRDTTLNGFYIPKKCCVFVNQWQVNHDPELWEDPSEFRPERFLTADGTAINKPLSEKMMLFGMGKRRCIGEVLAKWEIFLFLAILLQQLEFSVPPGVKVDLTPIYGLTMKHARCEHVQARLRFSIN

The assay addresses Cytochrome P450 1A2 (Homo sapiens) (UniProt P05177). The assay is described as follows: Cytochrome panel assay with activity outcomes. As to conditions: recombinant CYP, pro-luciferin dealkylation, luminescence, p450-cyp1a2; series mostly up to 57.1 µM; activity, negative = inhibition: at the top concentration.
`COc1ccc(Oc2ncc3nc(-c4cccs4)c(=O)n(Cc4cccc(OC)c4)c3n2)cc1`: the “activity, negative = inhibition” value was -16.1%.

For the compound `C/C(CCN1CCCCc2nc(C)c(C)cc21)=N\O[C@@H](C)c1cc(-c2c(C)cc(C)cc2C)no1`, the “activity, negative = inhibition” value is 2.23% [at 11.4 µM].

Regarding `Cc1ccccc1CSc1nsc(N)n1`, the concentration at half-maximal activity (AC50) is 14100 nM (active).

For `CCCC(c1cc(C(C)(C)C)c(O)cc1C)c1cc(C(C)(C)C)c(O)cc1C`, the “activity, negative = inhibition” value was -12.3% [at 2.29 µM].

For `CCN(CC)C[C@@H](O)CN1CCCCc2nc(C)c(C)cc21`, the activity, negative = inhibition is -9.64% [at 11.4 µM].

Take `COc1ccc2oc(C(=O)c3ccccc3)c(N)c2c1`: the AC50 was 1260 nM (active).

Consider `CN(C)c1nccc(N(Cc2ccccc2)Cc2ccccc2)c1C#N`, for which the AC50 was 11200 nM (active).

With `Cc1nnsc1SCC(=O)O`, the “activity, negative = inhibition” value was -5.81%.

`COCCn1c(=O)c(-c2ccc(F)cc2)nc2cnc(N(C)C)nc21`: the AC50 is 2000 nM (active).

On to `COCCn1c(=O)c(-c2ccccc2)nc2cnc(N(C)C)nc21`, for which the AC50 is 3160 nM (active).

`COc1ccc(C(=O)NC2CCN(C(=S)Nc3cccc(C)c3)CC2)cc1`: the “activity, negative = inhibition” value is 7.46%.

Turning to `O=C(NC(N1CCCC1)C(Cl)(Cl)Cl)c1ccccc1` (centres undefined), the AC50 was 11200 nM (active).

As for `O=C1O[C@@H]([C@H](O)[C@H](O)[C@H](O)CO)[C@@H](O)[C@@H]1O`, the activity, negative = inhibition was -12.7% [at 11.4 µM].

Regarding `Cc1ccc(/C=C/c2ccc(=O)n(Cc3ccc(Cl)cc3Cl)n2)cc1`, the AC50 was 10000 nM (active).

As for `Nc1ccc(N=Nc2c(S(=O)(=O)O)cc3ccccc3c2S(=O)(=O)O)cc1`, the activity, negative = inhibition was -20.9% [at 2.29 µM].

For `c1ccc(CCc2cccnc2)nc1`, the AC50 is 398 nM (active).

With `Cc1cnc(CNc2cc(-c3ccc(C(=O)N(C)C)cc3)ncn2)cn1`, the “activity, negative = inhibition” value is -0.907%.

For the compound `ON(CCc1ccccn1)Cc1ccccc1`, the AC50 is 2510 nM (active).

`C=CC[C@@H]1C=C[C@H](O/N=C(\C)CCN2CCCCc3nc(C)c(C)cc32)[C@H](CO)O1`: the activity, negative = inhibition is -6.73% [at 11.4 µM].

Take `COc1ccc(C(=O)c2ccccc2)c(O)c1`: the AC50 is 1580 nM (active).

As to `CC(C)(C)NC(=O)Cn1cnc([N+](=O)[O-])n1`, the AC50 entry is “inactive”.

`O=C1[C@@H]2[C@H]3[C@H](O)[C@H](O)C/C(=N/OC[C@@H](O)COCc4ccco4)[C@H]3CC[C@H]2C(=O)N1c1ccc(F)cc1F`: the activity, negative = inhibition was 0.735% [at 11.4 µM].

Consider `COC(=O)C/C=C\[C@@H](C)[C@@H](/C=N\OC[C@@H](O)[C@H]1O[C@H]2OC(C)(C)O[C@H]2[C@@H]1O)OC`, for which the activity, negative = inhibition is -15.6% [at 11.4 µM].

Regarding `CC(=O)OC[C@@H]1O[C@H](CCO/N=C(\C)CCN2CCc3nc(-c4ccccc4)c(-c4ccccc4)cc3C2)C=C[C@@H]1OC(C)=O`, the activity, negative = inhibition is 1.24% [at 11.4 µM].

`ON(CCc1ccncc1)Cc1ccccc1`: the AC50 is 1000 nM (active).

On to `O=C(O)[C@@H](O)c1ccc(F)cc1`, for which the activity, negative = inhibition was -12.3% [at 11.4 µM].

With `COCCn1c(=O)c(-c2ccc(Cl)cc2)nc2cnc(N(C)C)nc21`, the AC50 is 1000 nM (active).

Regarding `COc1ccc(/C(O)=C2/C(=O)C(=O)N(CCCC(=O)O)C2c2ccc(OC)cc2)cc1` (centres undefined), the “activity, negative = inhibition” value was -24%.

As for `COc1ccc(Cn2nnnc2C(c2ccccc2Cl)N2CCC(C(N)=O)CC2)cc1` (centres undefined), the “activity, negative = inhibition” value is -13.2%.
